Reference: PubChem BioAssay AID1440 (NMMLSC, 2008)
Screen size: about 220,000 compounds; fewer than 10 were called active. Inconclusive results (about 92%) are left out. How the calls were made is not given here. Only a sample is shown.

target: Guanine nucleotide-binding protein G(o) subunit alpha (Homo sapiens) + Regulator of G-protein signaling 19 (Homo sapiens) (UniProt P09471+P49795); assay: modulators of human RGS19-Gαo interaction – biochemical, multiplexed bead flow cytometry (AID 1440); conditions: RGS19-Galphao binding, at 10 µM;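 further: fluorescent Galpha o activated by aluminum fluoride binding bead-coupled RGS19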
Sequence (P09471 whole entry, looked up): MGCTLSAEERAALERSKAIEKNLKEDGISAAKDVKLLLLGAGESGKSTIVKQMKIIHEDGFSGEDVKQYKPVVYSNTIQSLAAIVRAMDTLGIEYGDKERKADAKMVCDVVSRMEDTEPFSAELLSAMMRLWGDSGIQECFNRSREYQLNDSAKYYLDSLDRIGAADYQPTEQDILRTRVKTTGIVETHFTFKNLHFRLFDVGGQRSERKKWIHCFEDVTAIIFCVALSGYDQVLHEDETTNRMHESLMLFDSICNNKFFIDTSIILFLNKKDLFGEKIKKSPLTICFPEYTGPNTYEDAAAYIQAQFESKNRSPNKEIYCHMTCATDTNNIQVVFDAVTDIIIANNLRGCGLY
Sequence (P49795 whole entry, looked up): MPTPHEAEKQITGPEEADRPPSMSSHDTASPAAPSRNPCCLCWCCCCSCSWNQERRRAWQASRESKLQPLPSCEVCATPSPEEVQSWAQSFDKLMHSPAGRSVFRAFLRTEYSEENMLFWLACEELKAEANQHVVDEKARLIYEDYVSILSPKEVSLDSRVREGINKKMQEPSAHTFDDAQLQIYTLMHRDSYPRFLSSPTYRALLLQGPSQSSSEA

Row | Compound | binding response (% of control) [%]
1 | O=C(c1ccccc1)N1CCCCCC1 | 58.2
2 | O=C(NC1CCCC1)C1CCC(CNS(=O)(=O)c2cccs2)CC1 (configuration not stated) | 88.8
3 | CCOC(=O)c1ccc(N2CN=C3SCC(=O)N3C2)cc1 | 94.6
4 | COc1ccc(-c2[nH]nc3c2C(c2ccsc2)C(C#N)=C(N)O3)cc1 (configuration not stated) | 80.2
5 | COc1ccccc1NC(=O)CSc1nnc(C2CCCCC2)n1C | 50.3
6 | CC/C(Cc1ccccc1)=N/NC(=O)c1cccc(Br)c1 | 130
7 | COC(=O)c1c(CSc2cccc(C)c2)noc1C(=O)NCc1ccco1 | 102
8 | CC(C)COCC1CC2(CC(C)C(=O)CC2=O)C(=O)O1 (configuration not stated) | 56.6
9 | CCc1nnc(NC(=O)COC(=O)CN2C(=O)c3ccccc3C2=O)s1 | 62.2
10 | COCCn1c(SCC(=O)c2ccc3c(c2)OCCO3)nnc1C(C)C | 59.5
11 | Cc1onc(-c2c(Cl)cccc2Cl)c1C(=O)Nn1cnnc1 | 102
12 | CCc1ncc(C(=O)c2ccc(OC)cc2)n1C | 108
13 | O=C(CN1CCCCCC1=O)OCc1ncc(-c2ccccc2)o1 | 96.5
14 | O=C1Nc2ccccc2/C1=C\c1cccn1-c1ccc(OC(F)(F)F)cc1 | 63.3
15 | Cc1ccc(C(=O)CSc2nc(N)cc(=O)[nH]2)cc1 | 64.8
16 | C/C(=N\NC(=O)CSc1nc2nc(C)cc(C)n2n1)c1ccccc1 | 96.1
17 | O=C(NCCCCC(NC(=O)c1ccc([N+](=O)[O-])cc1)C(=O)O)c1ccc([N+](=O)[O-])cc1 (configuration not stated) | 95.5
18 | CCOC(=O)Cn1nc(/C=C/c2ccc(C)cc2)ccc1=O | -18.6
19 | COC(=O)c1sccc1-c1ccc(C(=O)Nc2ccccc2)o1 | 122
20 | Cc1ccc(-c2cc(C(=O)OCC(=O)Nc3cc(C)on3)c3ccccc3n2)c(C)c1 | 81.7
21 | O=C(CSc1nc2ccccc2c(=O)n1CC1CCCO1)NCC1CCCO1 (configuration not stated) | 94.2
22 | COC(=O)C(NC(=O)Nc1ccccc1OC)C(C)C (configuration not stated) | 93.4
23 | CCOC(=O)C1=C(C)NC2=C(C(=O)c3ccccc32)C1c1cccnc1 (configuration not stated) | 104

Row | Compound | binding response (% of control) [%]
24 | CC(=O)Nc1ccc(OCC=C(Cl)Cl)cc1 | 82.1
25 | O=C(NCc1ccccc1)c1ccccc1OCC(=O)N1CCCCC1 | 38.1
26 | NC(=S)N/N=C1\CCSc2ccc(Cl)cc21 | 69
27 | Cc1ccc(S(=O)(=O)c2c(N)n(Cc3ccco3)c3nc4ccccc4nc23)cc1C | 92.1
28 | Cc1ccc(C(=O)NNC(=O)C2CCN(Cc3ccccc3)CC2)cc1 | 96.2
29 | CC1(C)C2CCC1(CS(=O)(=O)NCc1ccc(C(=O)O)cc1)C(=O)C2 (configuration not stated) | 107
30 | C[C@H](NS(=O)(=O)c1ccccc1F)C(=O)OCC(=O)N1CCc2ccccc21 | 106
31 | CC(=O)c1cc2c(cc1NS(=O)(=O)c1ccccc1)OCO2 | 94.9
32 | Clc1ccc(Cc2noc(CN3CCN(c4ccccc4)CC3)n2)c(Cl)c1 | -14.4
33 | CC1(C)Cc2c(c(N3CCOCC3)nc3snc(N)c23)CO1 | 20.9
34 | O=S1(=O)C=CC(N2CCOCC2)C1 (configuration not stated) | 162
35 | CCC(=O)NCCc1cc2cc(C)c(C)cc2[nH]c1=O | 96.3
36 | Cc1noc(C)c1C(=O)Nc1cccnc1 | 77.2
37 | Cc1ccc(S(=O)(=O)N2CCSC2)cc1C | 113
38 | COC(=O)Cc1c(C)nc2nc(-c3ccc(Cl)cc3)[nH]n2c1=O | 112
39 | CC(C)(C#N)NC(=O)c1ccco1 | 87.8
40 | Cc1cc2cc(CN(Cc3ccco3)C(=O)NCc3ccccc3)c(=O)[nH]c2cc1C | 98.1
41 | COc1ccc(-c2nc(-c3ccccc3)nc(N3CCN(C)CC3)c2C#N)cc1 | 114
42 | O=S1(=O)CCN2C(Cc3ccc(SC(F)F)cc3)=CSC2=N1 | 121
43 | Cc1ccc(Cl)c(NC(=O)COC(=O)c2ccccc2C(=O)c2ccc(Cl)c([N+](=O)[O-])c2)c1Cl | 115
44 | CCCCN1c2ccccc2N(CCCO)c2cc(C)nnc21 | 99
45 | O=C(NCC(c1cccnc1)N1CCN(c2ccc(F)cc2)CC1)C1CCCCC1 (configuration not stated) | 104
46 | CC12CC(c3ccccc3O1)N(C(=O)c1ccco1)C(=O)N2c1ccccc1 (configuration not stated) | 95.1

Row | Compound | binding response (% of control) [%]
47 | Cn1cnnc1SCC(=O)N1N=C2/C(=C/c3ccco3)CCCC2C1c1ccco1 (configuration not stated) | 61.5
48 | CC(NS(=O)(=O)c1cccc(Cl)c1)C(=O)Nc1ccc(-c2nc3ccccc3s2)cc1 (configuration not stated) | 115
49 | Cc1nn(Cc2ccc(Cl)cc2)c(C)c1N | 8.58
50 | CC(C)SCCCCOc1ccc2ccccc2c1 | 88.9
51 | CCOC(=O)c1nnn(-c2nc(N3CCCC3)nc(N3CCCC3)n2)c1-c1ccccc1 | 112
52 | CN(C)S(=O)(=O)c1ccc(C(=O)Nc2nnc(SCc3ccccc3)s2)cc1 | -32.2
53 | Cc1cc(C)n(C2CCCCC2OC(=O)c2ccccc2)n1 (configuration not stated) | 110
54 | CC1CN(S(=O)(=O)c2cccc(-c3cn4ccccc4n3)c2)CC(C)O1 (configuration not stated) | 105
55 | O=C(CSc1nnc(COc2ccc(Cl)cc2)o1)N1c2ccccc2CCc2ccccc21 | 98.2
56 | COc1ccc(Cc2nc3ccc(S(N)(=O)=O)cc3[nH]2)cc1OC | 56.5
57 | COc1ccc(C(=O)CN(C(=O)c2ccc(Cl)cc2)N2C(=O)C3CCCCC3C2=O)cc1 (configuration not stated) | 103
58 | Cc1c(NC(=O)CSc2nc3c(cnn3-c3ccccc3)c(=O)[nH]2)c(=O)n(-c2ccccc2)n1C | 125
59 | CC(C)CC1=C/C(=C/c2ccc(-c3ccccc3)o2)C(=O)O1 | 71.1
60 | Cc1ccc(Cl)c(OCCN2CCCC(C)C2)c1 (configuration not stated) | 118
61 | Cc1cc(=O)n2[nH]c(SCc3ccccc3)nc2n1 | 102
62 | O=C(c1ccccc1F)N1CCN(c2ccccc2)CC1 | 64.3
63 | Cn1cc(CN(CCCN2CCOCC2)C(=S)Nc2cccc(Cl)c2)c2ccccc21 | -17
64 | COC(=O)c1cc(OC)c(OC)cc1NC(=S)N1CCCC(CO)C1 (configuration not stated) | 98.1
65 | Cc1ccc(NC(=O)N(Cc2ccco2)Cc2cc3cc(C)cc(C)c3nc2Cl)cc1 | 92.8
66 | CCOc1ccc(-c2nnc(N)o2)cc1 | 71.8
67 | CC(=O)Nc1ccc(NC(=O)Oc2ccccc2)cc1 | 99.1
68 | CCOC(=O)c1c(C)n(-c2ccc(OC)cc2)c2c(C/C(C)=N/O)c(Br)c(OC)c(O)c12 | 120
69 | COc1cccc(C2=CC(c3ccc(OC)c(OC)c3OC)n3nnnc3N2)c1 (configuration not stated) | 102

Row | Compound | binding response (% of control) [%]
70 | O=Nc1c(O)n(Cc2ccc(Cl)c(Cl)c2)c2ccccc12 | 70.4
71 | CCOC(=O)c1nnc(-c2cccs2)nc1NC(C)C | 220
72 | CCOC(=O)c1nnn(-c2nc(OC)nc(N3CCCCC3)n2)c1-c1ccccc1 | 69.6
73 | O=C(c1cnccn1)N(Cc1cccs1)C1(C(=O)NC2CCCCC2)CCCCC1 | -941
74 | COc1ccc(Br)cc1-c1noc(-c2ccncc2)n1 | 92.5
75 | Cc1ccc(C(=O)NC(=S)N2CCN(C)CC2)cc1 | 97.8
76 | CC(=O)c1nc2ccccc2n1S(=O)(=O)c1ccc(C)cc1 | 97.2
77 | Clc1ccc(/C=N/N2CCN(Cc3ccccc3Cl)CC2)cc1 | 100
78 | COc1ccc(N2CCN(C(=O)CSc3nnnn3-c3ccc4c(c3)OCCO4)CC2)cc1 | 94.7
79 | COc1ccc(N(C(=O)Cn2nnc3ccccc32)C(C(=O)NCc2ccco2)c2cccnc2)cc1 (configuration not stated) | 110
80 | CC(C)(C)OC(=O)N1CCOCCOCCNCCOCCOCC1 | 98.6
81 | CN=C(Nc1cc(C)nn1-c1ccccc1)c1ccccc1 | 113
82 | COCCCNC(=O)c1ccc(NS(C)(=O)=O)cc1 | 96.8
83 | Cc1ccc(CNCC2CCCO2)o1 (configuration not stated) | 96.8
84 | COc1ccc2c(c1)c(C(=O)CNc1nc(C)cs1)c(C)n2C | 44.3
85 | FC(F)Oc1ccc(-c2c[n+]3c(n2-c2ccccc2)CCCCC3)cc1 | 256
86 | Cc1nn(Cc2ccc(F)cc2)c(C)c1NC(=O)c1cnn2cccnc12 | 109
87 | CC1=C(C(N)=O)C(c2cccc(OCc3ccccc3)c2)n2nnnc2N1 (configuration not stated) | 91.9
88 | Cc1ccc(Cl)cc1N(Cc1ccc(C(=O)NCc2cccnc2)cc1)S(=O)(=O)c1ccccc1 | 98.3
89 | CCCCCOc1ccc(NC(=O)CCCC(=O)O)cc1 | 81.9
90 | C#CCn1cnc2c(cnn2-c2ccc(C)c(C)c2)c1=O | 106
91 | COc1ccc(C(=O)CSc2nc3ncccc3[nH]2)cc1OC | 52.5
92 | CCn1cc(C(=O)NCC2CCCO2)c2cc(OC)c(OC)cc2c1=O (configuration not stated) | 103

Row | Compound | binding response (% of control) [%]
93 | Cc1cc(C)nc(SCC(=O)N2CCC(C(N)=O)CC2)n1 | 105
94 | CCC(=O)N1CCc2cc(S(=O)(=O)NC(Cc3ccccc3)C(=O)Nc3nccs3)ccc21 (configuration not stated) | -46.3
95 | O=c1[nH]c2cc3c(cc2cc1CN(Cc1ccc2c(c1)OCO2)Cc1nnnn1CC1CCCO1)OCO3 (configuration not stated) | 90.7
96 | Cc1ccc(/C=C2\CCCC3=C2NC(=S)NC3c2ccc(C)cc2)cc1 (configuration not stated) | 203
97 | C=CCn1c2ccccc2c2nnc(SCN3C(=O)c4ccccc4C3=O)nc21 | 77.7
98 | CCCC(C)NC(=O)Cc1ccccc1[N+](=O)[O-] (configuration not stated) | 110
99 | O=C(CN1CCSCC1)N1CCc2[nH]c3ccc(Br)cc3c2C1 | 66.9
100 | CCc1ccc(OCC(=O)Nc2cc(S(=O)(=O)CC)ccc2O)cc1 | 89.9
101 | Cc1ccc(NC(CC(=O)c2ccccc2)c2ccc(F)cc2)cc1 (configuration not stated) | 100
102 | O=C1COc2ccc(C(=O)NCc3ccc4c(c3)OCO4)cc2N1 | 104
103 | CC(NC(=O)C(=O)NN=C1CCCCCCCCCCC1)c1ccccc1 (configuration not stated) | 101
104 | COc1ccc(-c2nn[nH]n2)cc1OC | 116
105 | O=C(CN1CCOCC1)Nc1ncc(Cc2ccccc2Cl)s1 | 108
106 | Clc1ccc(-c2nn3c(C4COc5ccccc5O4)nnc3s2)cc1 (configuration not stated) | 17.6
107 | C/C(CC(=O)Nc1cccc(Cl)c1C)=N\NC(=O)C(=O)NCC(C)C | 105
108 | COC(=O)CNC(=O)COC(=O)c1ccc(OC)c([N+](=O)[O-])c1 | 98.3
109 | CCN1CCN(C(c2cccs2)C(C)NC(=O)c2c(F)cccc2F)CC1 (configuration not stated) | 114
110 | BrC(/C=C\c1ccccc1)=N/Nc1nc(N2CCOCC2)nc(N2CCOCC2)n1 | 98.4
111 | O=C(c1ccccc1NS(=O)(=O)c1ccc(Br)s1)N1CCCC1 | 102
112 | Cc1cc(C)c(C#N)c(SCC(=O)N2CCCCC2)n1 | 91.6
